Measurements reported in PubChem BioAssay AID602329 (Broad Institute, 2012).
In all, about 360,000 compounds went through this assay and about 510 (0.14%) were called active.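 Rule for the calls: active = mean normalized replicate activity at least 40 and at least half of replicates scoring 40 or more; inconclusive = only one of the two criteria met; inactive = mean below 40 and under half of replicates reaching 40.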 The sample as a whole holds a higher share of actives than the screen did.

target: DNA repair and recombination protein RAD54-like (Homo sapiens) (UniProt Q92698); assay: RAD54 Holliday junction migration blockers – biochemical, fluorescence, single point, primary screen (AID 602329); settings: RAD54 Holliday junction branch migration, FAM/BHQ fluorescence; at 10.4 µM; hits give high values;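 note: 0% = median of neutral control wells and 100% = median of positive control wells; inhibitors cause a drop in the FAM fluorescence signal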
Sequence (Q92698 whole entry, looked up): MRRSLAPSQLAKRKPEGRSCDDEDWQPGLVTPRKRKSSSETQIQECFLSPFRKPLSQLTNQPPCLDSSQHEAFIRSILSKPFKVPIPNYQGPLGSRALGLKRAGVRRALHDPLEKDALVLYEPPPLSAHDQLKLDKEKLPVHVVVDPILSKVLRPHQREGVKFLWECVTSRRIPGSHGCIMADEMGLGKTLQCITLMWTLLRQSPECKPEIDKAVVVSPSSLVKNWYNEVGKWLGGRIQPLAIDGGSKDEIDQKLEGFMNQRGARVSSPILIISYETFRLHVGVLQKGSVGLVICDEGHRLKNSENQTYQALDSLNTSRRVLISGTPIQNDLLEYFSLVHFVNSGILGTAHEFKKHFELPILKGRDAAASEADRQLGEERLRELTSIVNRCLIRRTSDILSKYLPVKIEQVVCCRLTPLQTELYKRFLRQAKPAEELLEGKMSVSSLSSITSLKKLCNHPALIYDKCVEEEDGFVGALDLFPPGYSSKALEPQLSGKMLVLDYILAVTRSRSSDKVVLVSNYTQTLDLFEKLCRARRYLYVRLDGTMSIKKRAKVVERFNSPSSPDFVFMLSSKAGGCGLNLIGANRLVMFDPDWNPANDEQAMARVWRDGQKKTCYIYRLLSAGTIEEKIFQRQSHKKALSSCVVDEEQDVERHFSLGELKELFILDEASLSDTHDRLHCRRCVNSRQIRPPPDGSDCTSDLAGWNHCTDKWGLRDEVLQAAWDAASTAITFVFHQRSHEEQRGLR

inhibition, inactive:
CC(OC(=O)c1ccc(S(=O)(=O)N2CCOCC2)cc1)c1ccccc1 (stereo unspecified) 0.166%, O=C(N[C@H]1CC[C@@H](CCNS(=O)(=O)c2cccc(Cl)c2)O[C@@H]1CO)c1ccncc1 -2.66%, O=C(C1CCC1)N1CC[C@H]2[C@H](CO)Nc3ccc(-c4cccc(F)c4)cc3[C@H]21 2.5%, CCCNC(=O)Nc1ccc2c(c1)C(=O)N(C)C[C@H](OC)[C@H](C)CN(Cc1ccncc1)[C@H](C)CO2 3.54%, CN1CCC[C@@H]1CCO[C@](C)(c1ccccc1)c1ccc(Cl)cc1 11.3%, Cc1ccc2[nH]c(=O)c(CC(=O)O)c(-c3ccccc3)c2c1 -1.43%, CC(=O)N(C)C[C@@H]1Oc2cc(C#Cc3ccccc3F)ccc2S(=O)(=O)N([C@@H](C)CO)C[C@@H]1C -0.527%, CN1C[C@@H](CO)O[C@@H](n2cnc3c(N4CCN(CCO)CC4)ncnc32)C1 -0.96%, COc1ccc(NC(=O)N(C)C[C@H]2OCc3ccccc3-c3ccccc3C(=O)N([C@H](C)CO)C[C@@H]2C)cc1 -9.7%, COc1ccc(NC(=O)Nc2ccc3c(c2)C(=O)N([C@H](C)CO)C[C@@H](C)[C@H](CN(C)Cc2ccccc2)O3)cc1 22.5%, CCOc1ccc(OCCSc2nc3ccccc3n2CC(=O)O)cc1 -7.61%, COCC#Cc1cnc2c(c1)C(=O)N([C@H](C)CO)C[C@H](C)[C@H](CN(C)C(=O)Nc1cc(F)ccc1F)O2 0.435%, C[C@@H]1CN([C@H](C)CO)C(=O)c2cccc(NC(=O)Nc3ccc4c(c3)OCO4)c2O[C@@H]1CN(C)Cc1ccccc1 -7.8%, CC(=O)N(C)C[C@@H]1Oc2ncc(-c3ccccc3F)cc2C(=O)N([C@H](C)CO)C[C@@H]1C -1.78%, COc1ccccc1NC(=O)N1[C@H](C#N)[C@H](c2ccccc2)[C@H]1CO 10.5%, COc1ccc(S(=O)(=O)N2CC[C@H]3[C@@H](CO)N(C)c4ccc(C#Cc5ccccc5OC)cc4[C@H]32)cc1 17.3%, C#CCOCCOCCOCCNc1nc(N2CCN(C(=O)[C@H](CCCCN)n3cc([C@@H](N)C(C)CC)nn3)CC2)nc(N2CCN(C(=O)[C@H](Cc3ccc(O)cc3)n3cc([C@@H](N)C(C)CC)nn3)CC2)n1 (stereo partly specified) -6.01%, C[C@@H]1CN([C@H](C)CO)S(=O)(=O)c2ccc(C3=CCCC3)cc2O[C@@H]1CN(C)C(=O)C1CCC1 -3.7%, COc1ccc(/C=C(\NC(=O)c2ccccc2)C(=O)NCCN2CCOCC2)cc1OC -3.48%, COc1ccc(C(=O)Nc2ccc3c(c2)OC[C@H](C)N(C(C)=O)C[C@@H](C)[C@H](OC)CN(C)C3=O)cc1 -4.9%, O=C(NC1Cc2ccccc2C1)[C@@H]1[C@@H](CO)[C@@H]2Cn3c(ccc(C4=CCCC4)c3=O)[C@H]1N2CC1CC1 2.91%, CN1c2ccc(C#Cc3cccnc3)cc2[C@@H]2[C@@H](CCN2S(=O)(=O)c2ccccc2)[C@H]1CO -8.94%, COCC(=O)Nc1ccc2c(c1)[C@@H]1C[C@@H](CC(=O)N3CCN(C)CC3)O[C@H](CO)[C@@H]1O2 7.82%, CCC(=O)N1C[C@@H](C)[C@@H](OC)CN(C)C(=O)c2ccc(NC(=O)c3ccccc3)cc2OC[C@H]1C -5.42%, C[C@@H]1CN([C@@H](C)CO)C(=O)c2cc(C#Cc3ccncc3)cnc2O[C@@H]1CN(C)C(=O)CN(C)C 0.163%, COc1ccc(S(=O)(=O)N(C)C[C@@H]2OCCCC[C@@H](C)Oc3ccc(NC(=O)CCCN(C)C)cc3C(=O)N([C@@H](C)CO)C[C@@H]2C)cc1 -3.63%, CC(C)NC(=O)Nc1ccc2c(c1)C(=O)N(C)[C@H]1CC[C@H](CC(=O)NCc3ccc(F)cc3)O[C@H]1CO2 7.11%, N#C[C@@H]1[C@H](c2ccc(C#CC3CCCCC3)cc2)[C@@H](CO)N1S(=O)(=O)c1ccccc1 1.51%, CCC(=O)N1C[C@@H](C)[C@H](OC)CN(C)C(=O)c2ccc(NC(=O)c3cc(C)on3)cc2OC[C@H]1C -6.97%, CCC(=O)N(C)C[C@@H]1Oc2ncc(/C=C/c3ccccc3)cc2C(=O)N([C@@H](C)CO)C[C@H]1C 0.476%, C[C@H]1CN([C@@H](C)CO)C(=O)c2cc(C#CC3CCCC3)cnc2O[C@@H]1CN(C)C(=O)Cc1ccccn1 3.4%, C/C=C/c1ccc2c(c1)O[C@H](CN(C)C(=O)CN(C)C)[C@H](C)CN([C@@H](C)CO)S2(=O)=O -12.5%, COc1ccc(NC(=O)N[C@@H]2CC[C@H](CC(=O)NC3CCC3)O[C@H]2CO)cc1 4.37%, O=C([C@H]1[C@H](CO)[C@H]2Cn3c(ccc(C4=CCCCC4)c3=O)[C@@H]1N2)N1CCCCC1 -7.2%, CN1c2ccc(C3=CCCCC3)cc2[C@@H]2[C@@H](CCN2C(=O)Nc2cc(F)ccc2F)[C@@H]1CO 7.43%, O=S(=O)(c1ccc(F)cc1)N1CC[C@@H]2[C@@H](CO)Nc3ccc(-c4ccccc4F)cc3[C@@H]21 7.93%, O=C(Nc1ccc(F)cc1)N1CCCCN2[C@H](CO)[C@H](c3ccc(-c4ccncc4)cc3)[C@@H]2C1 -8.07%, CO[C@@H]1CN(C)C(=O)c2ccc(NS(C)(=O)=O)cc2OC[C@H](C)NC[C@H]1C 0.663%, CN1c2ccc(-c3ccc(F)cc3)cc2[C@@H]2[C@@H](CCN2S(=O)(=O)c2ccc(F)cc2)[C@@H]1CO -1.5%, COc1ccc(S(=O)(=O)Nc2ccc3c(c2)C(=O)N([C@@H](C)CO)C[C@@H](C)[C@@H](CN(C)S(C)(=O)=O)O3)cc1 -4.67%, CCC(=O)N(C)C[C@@H]1Oc2cc(C#CCOC)ccc2S(=O)(=O)N([C@@H](C)CO)C[C@@H]1C -1.77%, Cc1ccc(-n2c(=O)c(C#N)cc3c(=O)n4ccccc4nc32)cc1C -1.05%, COc1cccc(NC(=O)Nc2ccc3c(c2)C(=O)N(C)C[C@@H](OC)[C@H](C)CN(CC2CC2)[C@H](C)CO3)c1 8.71%, C[C@H](CO)N1C[C@H](C)[C@H](CN(C)C)Oc2ncc(-c3ccncc3)cc2C1=O 8.42%, COc1ccccc1C(=O)N1C[C@H]2[C@@H](c3ccccc31)[C@H](CO)N2C(=O)C1CC1 -5.07%, COc1ccc(NC(=O)Nc2ccc3c(c2)C(=O)N([C@@H](C)CO)C[C@H](C)[C@@H](CN(C)Cc2ccc4c(c2)OCO4)O3)cc1 3.59%, O=C(NCCN1CCN(Cc2ccccc2)CC1)c1cc2c(=O)[nH]c3ccccc3c2s1 -0.046%, Cc1noc(C)c1NC(=O)N(C)C[C@H]1Oc2ccc(NS(=O)(=O)c3ccc(Cl)cc3)cc2CC(=O)N([C@H](C)CO)C[C@@H]1C -4.2%

inhibition, active:
CCn1c(=N)c(C(=O)NCCCOC)cc2c(=O)n3cccc(C)c3nc21 50.9%, CN1CCN(CCCNC(=O)c2cc3c(=O)oc4ccccc4c3s2)CC1 55.7%, C[N+](C)(CCCCCC[N+](C)(C)CCCN1C(=O)c2cccc3cccc(c23)C1=O)CCCN1C(=O)c2cccc3cccc(c23)C1=O 115%
